Shown are actives, neighbours in structure and some others; about 19% of the full set was active somewhere.
HT1080 IDH1KD tx: qHTS for induction of synthetic lethality in tumor cells producing 2HG: qHTS for the HT-1080-IDH1KD cell line. HT-1080 IDH1 knockdown viability, ATP luminescence, 48 h. Potency, µM (series often up to 46.1 µM), for the others: at the highest dose activity, negative = toxicity, most hits filed as cytotoxic. hit rate 2% among 360,000. AID 686971, 2013;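 further: potency means the concentration at half of the fitted maximal effect; 0% = DMSO wells and -100% = cell-free medium wells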
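Luminescent ATP read-out (CellTiter-Glo, 10 min at room temperature) after 48 h compound exposure at 37 °C gave viability of IDH1-knockdown HT-1080 cells. Activity was normalised to DMSO and cell-free wells, then fitted as concentration-response curves.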
HT1080-NT tox: qHTS for induction of synthetic lethality in tumor cells producing 2HG: qHTS for the HT-1080-NT fibrosarcoma cell line; HT-1080-NT fibrosarcoma viability, CellTiter-Glo ATP luminescence, 48 h; Potency, µM (highest dose often 46.1 µM), inactives show at the highest dose activity, negative = less viability, usual class: cytotoxic; hit rate 1.6% among 360,000; AID 686970, 2013;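 further: NT is the 2HG producing partner of a matched IDH1 knockdown line; potency means the concentration at half of the fitted maximal effect; 0% = DMSO-treated cells and -100% = media-only wells without cells; nearly all actives have a fitted effect of over 55% in size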
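Toxicity toward the 2HG-producing NT line was scored as %Activity, normalised to DMSO and no-cell wells, from CellTiter-Glo luminescence after 48 hours' treatment.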
TDP1 cell noCPT: qHTS for Inhibitors of human tyrosyl-DNA phosphodiesterase 1 (TDP1): qHTS in cells in absence of CPT | hit rate 15% among 420,000 | Potency, µM (doses to about 46.2 µM), inactives show at the highest dose activity change, negative = growth inhibition, usual class: inhibitors | DT40 Tdp1-/- hTDP1 cells, no CPT, ATP luminescence, 48 h | AID 686978, 2013; further: potency means the concentration at half of the fitted maximal effect; nearly all actives have a fitted effect of over 55% in size
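Luminescent ATP content (CellTiter-Glo) served as the growth readout. Knockout chicken DT40 cells expressing human TDP1 were exposed to compounds without camptothecin for a minimum 48 hr at 37 °C.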
DT40 TDP1 CPT: qHTS for Inhibitors of human tyrosyl-DNA phosphodiesterase 1 (TDP1): qHTS in cells in presence of CPT; hit rate 12% among 420,000; Potency, µM (doses to about 46.2 µM), for inactives: top-dose activity change, negative = growth inhibition, hits mostly inhibitors; chicken DT40 Tdp1-/-;hTDP1 cells + 20 nM CPT, ATP luminescence, 48 h; further: potency means the concentration at half of the fitted maximal effect; nearly all actives have a fitted effect of over 55% in size
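Chicken DT40 Tdp1-/- cells stably complemented with human TDP1 were seeded at 400 cells/well in medium containing 20 nM camptothecin, exposed to pin-transferred compounds, and grown at 37 °C for at least 48 hr. Viability was read as ATP luminescence.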
ELG1 repair inh: qHTS screen for small molecules that inhibit ELG1-dependent DNA repair in human embryonic kidney (HEK293T) cells expressing luciferase-tagged ELG1; HEK293T ELG1-luciferase reporter, luminescence, 16 h; DNA damage induced by 5-fluorouridine; Potency, µM (highest dose often 46.1 µM), for the others: at the highest dose activity change, negative = inhibition, most hits filed as inhibitors; hit rate 2.3% among 330,000; AID 504467, 2011; further: potency means the concentration at half of the fitted maximal effect; nearly all actives have a fitted effect of over 55% in size
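Step one: seed 2,000 cells per well. Step two: pin-transfer compound or DMSO alongside 5-fluorouridine. Step three: incubate 16 hr, 37 °C, 5% CO2. Step four: add ONE-Glo, wait 30 min, read luminescence.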
IL1B secr inh: qHTS for Inhibitors of Inflammasome Signaling: IL-1-beta AlphaLISA Primary Screen; THP-1 LPS/ATP IL-1B secretion, AlphaLISA, 16 h; stronger effect = lower value; hit rate 4.7% among 360,000; activity change, % at 57.5 µM; in the data active means activity change below about -50%; inconclusive means mostly about -30% to -49%
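THP-1 cells pretreated 1 hr with compounds (up to 57.5 uM final), then stimulated with LPS (250 ng/mL final) plus ATP (1.25 mM final); secreted IL-1B measured by AlphaLISA after 16 hr, decreased signal indicating inhibition.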
* marks the source's active call; other numbers are inactive results; [ ] = dose if it differs, or a comment. Unless noted, the call rests on the fitted dose curve; in most records, active means well fitted curve in the direction sought with a large enough effect; inconclusive means small, poorly fitted or top-dose-only effect, or another doubt; inactive means no such curve, though single readings can be large; an effect the other way counts as inactive or inconclusive. Unless noted, on the % scale 0 is the no-effect control and ±100 the full control effect.

NC(=O)c1ccc(NC(=O)COC(=O)c2c3c(nc4ccccc24)/C(=C\c2cccs2)CCC3)cc1 was read as HT1080 IDH1KD tx -5%, HT1080-NT tox -11%, TDP1 cell noCPT 21µM*, DT40 TDP1 CPT inconclusive, ELG1 repair inh 7.3µM* and IL1B secr inh -5.
O=C(/C=C/c1cccnc1)c1ccc([N+](=O)[O-])cc1 was read as HT1080 IDH1KD tx -25%, HT1080-NT tox inconclusive, TDP1 cell noCPT inconclusive, DT40 TDP1 CPT -30%, ELG1 repair inh -10% and IL1B secr inh -21.
For O=[N+]([O-])c1ccc(-c2csc(Nc3ccccc3)n2)cc1 the results were HT1080 IDH1KD tx -24%, HT1080-NT tox -21%, TDP1 cell noCPT 13µM* and DT40 TDP1 CPT inconclusive.
`COC(=O)C1=C(C(=O)OC)[C@@H]2N(Cc3ccccc3)c3ccccc3[C@@]23C[C@@H](C(=O)OC)N(C(=O)NC(C)(C)C)C3=N1` gave HT1080 IDH1KD tx 10%, HT1080-NT tox 8%, TDP1 cell noCPT -19%, DT40 TDP1 CPT inconclusive and IL1B secr inh 12.
Screening O=C(Nc1nccs1)c1cn(-c2ccccc2)nc1-c1ccccc1 returned HT1080 IDH1KD tx inconclusive, HT1080-NT tox -7%, TDP1 cell noCPT inconclusive, DT40 TDP1 CPT inconclusive, ELG1 repair inh inconclusive and IL1B secr inh -63*.
COc1ccccc1N1CCN(C(=O)Cn2ncc3c2-c2cc(C)ccc2OC3)CC1 was read as TDP1 cell noCPT 21µM* and DT40 TDP1 CPT 26µM*.
`CC1(C(=O)NCCOc2ccccc2Cl)CC1(Cl)Cl` (centres undefined) gave HT1080 IDH1KD tx 0%, HT1080-NT tox 9%, TDP1 cell noCPT -6%, DT40 TDP1 CPT -20%, ELG1 repair inh 8% and IL1B secr inh -9.
`CC1=CC(=C(C#N)c2nc3ccccc3s2)C=C(C)N1c1ccc(F)cc1` gave HT1080 IDH1KD tx 15%, HT1080-NT tox 6%, TDP1 cell noCPT inconclusive, DT40 TDP1 CPT inconclusive, ELG1 repair inh inconclusive and IL1B secr inh -9.
COc1ccccc1N1CCN(S(=O)(=O)c2c(C)nc3sccn3c2=O)CC1 was read as TDP1 cell noCPT 3% and DT40 TDP1 CPT 6%.
`COc1ccc(OC)c(CN2CCN(C(=O)c3ccc(NS(=O)(=O)c4cccc([N+](=O)[O-])c4)cc3)CC2)c1` gave HT1080 IDH1KD tx -5%, HT1080-NT tox -5%, TDP1 cell noCPT -16%, DT40 TDP1 CPT -22%, ELG1 repair inh inconclusive and IL1B secr inh 8.
Screening CCOC(=O)[C@]12CCCC=C1N(Cc1ccccc1)C(=O)[C@H](CC(=O)NCc1cccc3ccccc13)C2 returned HT1080 IDH1KD tx inconclusive, HT1080-NT tox inconclusive, TDP1 cell noCPT -30%, DT40 TDP1 CPT 18µM* and IL1B secr inh -22.
COc1cccc(NC(=O)/C=C\c2ccc(Cl)cc2)c1 was read as TDP1 cell noCPT inconclusive and DT40 TDP1 CPT 30µM*.
Cc1cccc(NC(=O)CN2C(=O)c3cccc4cccc2c34)c1C was read as TDP1 cell noCPT -14% and DT40 TDP1 CPT 0%.
